The source made the active and inactive calls. How the source made its calls: active means hit-call score of the fitted dose curve at least 0.9, where 1 is the maximum; inactive means score below 0.9.
The compounds below were run on Human Leukocyte Antigen - DR isotype (HLADR), HLA-DRA (gene 3122) (assay: BSK_BE3C_HLADR: BioMAP Diversity Plus: BE3C Assay for Human Leukocyte Antigen - DR isotype (HLADR) Biomarker Activity (AID 2283032)). Conditions: primary human bronchial epithelial cells; actives raise or lower the signal.
Method in brief: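 ELISA read-out of HLA-DR on human lung bronchial epithelial primary cells, measured 24 h post-dosing. Both increases and decreases were scored relative to DMSO vehicle.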
For `CCCCCCCCCCC1CO1` (centres undefined), the AC50 was 31.2 µM (active).
For `Cc1cccnc1`, the outcome was “inactive”.
With `CC(C)CC(=O)CC(C)CC(C)C` (centres undefined) the AC50 was 36 µM (active).
For `CN(C)CCC(c1ccc(Cl)cc1)c1ccccn1` (centres undefined), the outcome was “inactive”.

What follows are compounds tested on Vascular cell adhesion molecule 1 (VCAM1), VCAM1 (gene 7412) (assay: BSK_4H_VCAM1: BioMAP Diversity Plus: 4H Assay for Vascular cell adhesion molecule 1 (VCAM1) Biomarker Activity (AID 2283033;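 on outcome: cell-surface VCAM-1 protein measured by ELISA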)). Conditions: primary human endothelial cells (HUVEC); actives raise or lower the signal.
Method in brief: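 ELISA read-out of VCAM-1 on human umbilical vein endothelium 24 hours after chemical dosing; gain or loss of signal was fitted relative to DMSO, with sulforhodamine B staining of parallel cultures flagging overt cytotoxicity.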
With `CCCCCCCCCCC1CO1` (centres undefined) the AC50 was 33.8 µM (active).
With `Cc1cccnc1` the outcome was “inactive”.
In the case of `CC(C)CC(=O)CC(C)CC(C)C` (centres undefined), the AC50 is reported as 39.2 µM (active).
For `CN(C)CCC(c1ccc(Cl)cc1)c1ccccn1` (centres undefined), the AC50 was 0.756 µM (active).

These compounds were tested on Interferon-gamma inducible Protein 10 (IP10), CXCL10 (gene 3627) (assay: BSK_BE3C_IP10: BioMAP Diversity Plus: BE3C Assay for Interferon-gamma inducible Protein 10 (IP10) Biomarker Activity (AID 2283034)). Conditions: primary human bronchial epithelial cells; actives raise or lower the signal.
Method in brief: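 Chemical is dosed onto human lung bronchial epithelial primary cells, cultures are incubated 24 h, and IP-10 is then quantified by ELISA. Gain or loss of signal is fitted in both directions relative to DMSO.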
In the case of `CCCCCCCCCCC1CO1` (centres undefined), the AC50 is reported as 30.6 µM (active).
`Cc1cccnc1` was tested, and the outcome was “inactive”.
With `CC(C)CC(=O)CC(C)CC(C)C` (centres undefined) the AC50 was 36.9 µM (active).
`CN(C)CCC(c1ccc(Cl)cc1)c1ccccn1` (centres undefined) was tested, and the outcome was “inactive”.

Each compound was assayed on Monokine induced gamma interferon (MIG), CXCL9 (gene 4283) (assay: BSK_BE3C_MIG: BioMAP Diversity Plus: BE3C Assay for Monokine induced gamma interferon (MIG) Biomarker Activity (AID 2283035;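 on outcome: MIG protein measured by ELISA in BE3C cultures after 24 h of dosing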)). Conditions: primary human bronchial epithelial cells; actives raise or lower the signal.
Method in brief: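 MIG level was determined by ELISA after 24 h chemical treatment of primary human bronchial epithelial cells. Values were fitted bidirectionally with DMSO as the negative control and activity baseline.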
`CCCCCCCCCCC1CO1` (centres undefined) was tested, and the outcome was “inactive”.
With `Cc1cccnc1` the outcome was “inactive”.
`CC(C)CC(=O)CC(C)CC(C)C` (centres undefined) was tested, and the AC50 was 34.6 µM (active).
For `CN(C)CCC(c1ccc(Cl)cc1)c1ccccn1` (centres undefined), the outcome was “inactive”.

The compounds below were run on Transforming growth factor beta 1 (TGFb1), TGFB1 (gene 7040) (assay: BSK_BE3C_TGFb1: BioMAP Diversity Plus: BE3C Assay for Transforming growth factor beta 1 (TGFb1) Biomarker Activity (AID 2283036;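 further: TGF-b1 protein level measured by ELISA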)). Conditions: primary human bronchial epithelial cells; actives raise or lower the signal.
Method in brief: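 Primary human lung bronchial epithelial cells; compound exposure 24 h; TGF-b1 by ELISA; bidirectional fit, DMSO baseline. Parallel SRB total-protein staining for cytotoxicity.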
With `CCCCCCCCCCC1CO1` (centres undefined) the outcome was “inactive”.
In the case of `Cc1cccnc1`, the outcome is reported as “inactive”.
In the case of `CC(C)CC(=O)CC(C)CC(C)C` (centres undefined), the outcome is reported as “inactive”.
`CN(C)CCC(c1ccc(Cl)cc1)c1ccccn1` (centres undefined) was tested, and the outcome was “inactive”.

The compounds below were run on Plasminogen activator inhibitor-1 (PAI1), SERPINE1 (gene 5054) (assay: BSK_BE3C_PAI1: BioMAP Diversity Plus: BE3C Assay for Plasminogen activator inhibitor-1 (PAI1) Biomarker Activity (AID 2283037)). Conditions: primary human bronchial epithelial cells; actives raise or lower the signal.
Method in brief: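 Primary human lung bronchial epithelial cells; chemical dosing; 24 h; PAI-1 measured by ELISA; bidirectional fit referenced to DMSO as negative control.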
`CCCCCCCCCCC1CO1` (centres undefined) was tested, and the outcome was “inactive”.
In the case of `Cc1cccnc1`, the outcome is reported as “inactive”.
With `CC(C)CC(=O)CC(C)CC(C)C` (centres undefined) the AC50 was 37.4 µM (active).
In the case of `CN(C)CCC(c1ccc(Cl)cc1)c1ccccn1` (centres undefined), the outcome is reported as “inactive”.

The compounds below were run on urokinase plasminogen activator (uPA), PLAU (gene 5328) (assay: BSK_BE3C_uPA: BioMAP Diversity Plus: BE3C Assay for urokinase plasminogen activator (uPA) Biomarker Activity (AID 2283038;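 further: uPA protein level quantified by ELISA in cell cultures; uPA read one day after compound addition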)). Conditions: primary human bronchial epithelial cells; actives raise or lower the signal.
Method in brief: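 Using confluent primary human lung bronchial epithelial cultures, we dosed chemicals, waited 24 h, then ran a uPA ELISA, fitting bidirectionally against DMSO.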
In the case of `CCCCCCCCCCC1CO1` (centres undefined), the outcome is reported as “inactive”.
In the case of `Cc1cccnc1`, the outcome is reported as “inactive”.
With `CC(C)CC(=O)CC(C)CC(C)C` (centres undefined) the outcome was “inactive”.
`CN(C)CCC(c1ccc(Cl)cc1)c1ccccn1` (centres undefined) was tested, and the outcome was “inactive”.

Each compound was assayed on Urokinase-type plasminogen activator receptor (uPAR), PLAUR (gene 5329) (assay: BSK_BE3C_uPAR: BioMAP Diversity Plus: BE3C Assay for Urokinase-type plasminogen activator receptor (uPAR) Biomarker Activity (AID 2283039;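 on outcome: uPAR protein level measured by ELISA on the cells; cells exposed to compound for one day before measurement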)). Conditions: primary human bronchial epithelial cells; actives raise or lower the signal.
Method in brief: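 Human bronchial epithelial primary cells; chemical exposure 24 h; uPAR by ELISA; bidirectional fit vs DMSO control.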
For `CCCCCCCCCCC1CO1` (centres undefined), the outcome was “inactive”.
For `Cc1cccnc1`, the outcome was “inactive”.
`CC(C)CC(=O)CC(C)CC(C)C` (centres undefined) was tested, and the AC50 was 34.9 µM (active).
In the case of `CN(C)CCC(c1ccc(Cl)cc1)c1ccccn1` (centres undefined), the outcome is reported as “inactive”.

What follows are compounds tested on Interleukin-6 (IL6), IL6 (gene 3569) (assay: BSK_CASM3C_IL6: BioMAP Diversity Plus: CASM3C Assay for Interleukin-6 (IL6) Biomarker Activity for (AID 2283040)). Conditions: primary human coronary artery smooth muscle cells; actives raise or lower the signal.
For `CCCCCCCCCCC1CO1` (centres undefined), the outcome was “inactive”.
`Cc1cccnc1` was tested, and the outcome was “inactive”.
`CC(C)CC(=O)CC(C)CC(C)C` (centres undefined) was tested, and the AC50 was 20 µM (active).
In the case of `CN(C)CCC(c1ccc(Cl)cc1)c1ccccn1` (centres undefined), the outcome is reported as “inactive”.

What follows are compounds tested on Tissue plasminogen activator (tPA), PLAT (gene 5327) (assay: BSK_BE3C_tPA: BioMAP Diversity Plus: BE3C Assay for Tissue plasminogen activator (tPA) Biomarker Activity (AID 2283041;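 on outcome: tPA level quantified by ELISA one day after compound addition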)). Conditions: primary human bronchial epithelial cells; actives raise or lower the signal.
Method in brief: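 Primary human lung bronchial epithelial cultures receive test chemical; after 24 h, tPA is quantified by ELISA, and gain or loss of signal is fitted bidirectionally relative to DMSO baseline.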
`CCCCCCCCCCC1CO1` (centres undefined) was tested, and the outcome was “inactive”.
With `Cc1cccnc1` the outcome was “inactive”.
With `CC(C)CC(=O)CC(C)CC(C)C` (centres undefined) the AC50 was 29.4 µM (active).
In the case of `CN(C)CCC(c1ccc(Cl)cc1)c1ccccn1` (centres undefined), the outcome is reported as “inactive”.

These compounds were tested on Interleukin-8 (IL8), CXCL8 (gene 3576) (assay: BSK_CASM3C_IL8: BioMAP Diversity Plus: CASM3C Assay for Interleukin-8 (IL8) Biomarker Activity (AID 2283042;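 further: IL-8 protein level quantified by ELISA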)). Conditions: primary human coronary artery smooth muscle cells; actives raise or lower the signal.
`CCCCCCCCCCC1CO1` (centres undefined) was tested, and the outcome was “inactive”.
With `Cc1cccnc1` the outcome was “inactive”.
In the case of `CC(C)CC(=O)CC(C)CC(C)C` (centres undefined), the outcome is reported as “inactive”.
With `CN(C)CCC(c1ccc(Cl)cc1)c1ccccn1` (centres undefined) the outcome was “inactive”.

Reference: PubChem BioAssay (EPA / NIEHS)
